Unmarked numbers belong to inactive results. Records with an inconclusive call do not appear. Calls of active or inactive are those of the source. Unless noted, the call rests on the fitted dose curve; in most records, active means well fitted curve in either direction with a large enough effect (not every such curve was filed as active); inconclusive means small, poorly fitted or top-dose-only effect, or another doubt; inactive means flat fitted curve, though single readings scatter.
Test system: not listed separately
Assay: Stat Signaling Pathway (AID 446);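 further: ME-180 cervical cancer cells given 40 pM IL-6 alongside compound; SIE-controlled beta-lactamase reporter measured as 460/530 nm FRET emission ratio; on the % scale 0 is the no-effect control and ±100 the full control effect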
Settings: ME-180 SIE beta-lactamase reporter, IL-6 stimulated, 5 h; at 17.2 µM (top of the series) unless noted
In short: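 ME-180 cells carrying a SIE-driven beta-lactamase reporter are stimulated with 40 pM IL-6 for 5 h at 37C in the presence of compound. The 460/530 nm FRET substrate ratio is read after 2.5 h at RT. Data are normalised to 300 pM IL-6 and to 125 nM JAK inhibitor controls.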

| Compound | activity, negative = inhibition |
| --- | --- |
| CCCOc1ccc(N2C(=O)C3ON(c4ccccc4)C(c4ccc(O)c(OC)c4)C3C2=O)cc1 (stereo not drawn) | -20% |
| CCC(=NC(CC)CO)C1=C(O)CC(C)(C)CC1=O (stereo not drawn) | 12.8% |
| [N-]=[N+]=CC(=O)c1ccnc(C(=O)C=[N+]=[N-])c1 | -1.87% |
| Cc1ccc(-n2ncc3c(NCc4cccnc4)ncnc32)c(C)c1 | -18.9% |
| Nc1ccc2oc(-c3ccccc3Cl)nc2c1 | 2.57% |
| CNC(=O)c1cc2c(ccc3ccccc32)oc1=N | 13.1% |
| CCOc1ccc(CC2CC(=O)NC2=O)cc1 (stereo not drawn) | -1.04% |
| CCOc1ccc(S(=O)(=O)N(C)CCO)cc1-c1nc2c(C(C)(C)C)nn(C)c2c(=O)[nH]1 | -3.41% |
| C=C(C)CC1N(c2cccc(OC)c2)C(=O)[C@@H]2C(C(=O)O)[C@H]3C=C[C@@]12O3 (stereo partly drawn) | 3.15% |
| CCOC(=O)NC(Nc1sc2c(c1C(N)=O)CCCC2)(C(=O)OCC)C(F)(F)F (stereo not drawn) | -7.59% |
| Nc1ccc2cn[nH]c2c1 | 6.7% |
| CCCc1cc(-n2ccnc2C)n2c(nc3ccccc32)c1C#N | -3.66% |
| CC(=O)C1=C(O)C(=O)N(Cc2cccnc2)C1c1ccccc1Cl (stereo not drawn) | 1.82% |
| CC(C)Cc1nc(N2CCN(C(=O)C(C)C)CC2)c(C#N)c2c1CCC2 | 7.39% |
| CCOC(=O)CSc1nc(N)c2c3c(sc2n1)CCCC3 | -14.2% |
| CCC1(C)Cc2ccccc2-c2nc(NCCO)n(-c3ccccc3)c(=O)c21 (stereo not drawn) | -2.14% |
| Cc1ccc(-n2ncc3c(NCc4ccc5c(c4)OCO5)ncnc32)c(C)c1 | -19.8% |
| CC1(C)CC(=O)C(C=NCC(O)c2ccccc2)=C(O)C1 (stereo not drawn) | 8.79% |
| N#Cc1c(N2CCCCC2)nc(N2CCCCC2)c2c1CCN(Cc1ccccc1)C2 | 17.8% |
| Cn1c(Cl)nc2c1c(=O)n(Cc1cccc(Br)c1)c(=O)n2C | 12.7% |

| Compound | activity, negative = inhibition |
| --- | --- |
| Cc1nc2sc3c(NCc4ccco4)ncnc3c2c2c1COC(C)(C)C2 | -18.1% |
| CCCn1c(SCC(N)=O)nc2c(c1=O)C1(CCCC1)Cc1ccccc1-2 | -8.32% |
| COc1cccc(-c2nnc3sc(-c4ccc(C)cc4)nn23)c1 | 1.68% |
| Brc1cccc(-c2cnc3n2CCCCC3)c1 | -10.7% |
| N#Cc1nc(-c2cccs2)oc1NCc1ccccc1 | -1.04% |
| O=C(c1ccc2c3c(cccc13)C(=O)N(O)C2=O)N1CCCCC1 | 22.1% |
| Cc1cc(=O)[nH]c(SCC(=O)c2ccccc2)c1C#N | -5.21% |
| CCOC(=O)N1CCN(c2ncnc3c2cnn3-c2ccc(OC)cc2)CC1 | -2.17% |
| COc1cc(C2C(C#N)=C(N)Oc3cc(C)n(CCc4ccccc4)c(=O)c32)cc2c1OCO2 (stereo not drawn) | -6.08% |
| O=C1NC(c2cccs2)Nc2ccccc21 (stereo not drawn) | -4.53% |
| CCOc1ccc(CCNC(=O)C(O)c2ccccc2)cc1 (stereo not drawn) | 18.6% |
| CC1(C(=O)O)CCC(C(=O)NC2CCCCCC2)C1(C)C (stereo not drawn) | 10.5% |
| COC(=O)c1ccc(CN(C(C)=O)c2ccccc2)o1 | 7.8% |
| Cc1ccc(Cn2ncc3c(N4CCN(c5ccc(C)cc5)CC4)ncnc32)cc1 | -13.5% |
| O=C(O)CSCC(=O)Nc1ccc(S(=O)(=O)N2CCCCC2)cc1 | 23% |
| COC(=O)c1ccccc1NC(=O)CSc1nnc(-c2ccncc2)o1 | 0.0286% |
| COc1cccc(N2CCN(c3ncnc4c3[nH]c3ccccc34)CC2C)c1 (stereo not drawn) | -104% (active) |
| CCOc1cc2nc(-c3ccc(OC)c(OC)c3)nc(N3CCOCC3)c2cc1OC | -21.5% |
| COc1cccc(OC)c1OCC(C)CNCC1CCCO1 (stereo not drawn) | 10.2% |

Biological target: Glucocorticoid receptor (Homo sapiens) (UniProt P04150)
Sequence (P04150 whole entry, looked up): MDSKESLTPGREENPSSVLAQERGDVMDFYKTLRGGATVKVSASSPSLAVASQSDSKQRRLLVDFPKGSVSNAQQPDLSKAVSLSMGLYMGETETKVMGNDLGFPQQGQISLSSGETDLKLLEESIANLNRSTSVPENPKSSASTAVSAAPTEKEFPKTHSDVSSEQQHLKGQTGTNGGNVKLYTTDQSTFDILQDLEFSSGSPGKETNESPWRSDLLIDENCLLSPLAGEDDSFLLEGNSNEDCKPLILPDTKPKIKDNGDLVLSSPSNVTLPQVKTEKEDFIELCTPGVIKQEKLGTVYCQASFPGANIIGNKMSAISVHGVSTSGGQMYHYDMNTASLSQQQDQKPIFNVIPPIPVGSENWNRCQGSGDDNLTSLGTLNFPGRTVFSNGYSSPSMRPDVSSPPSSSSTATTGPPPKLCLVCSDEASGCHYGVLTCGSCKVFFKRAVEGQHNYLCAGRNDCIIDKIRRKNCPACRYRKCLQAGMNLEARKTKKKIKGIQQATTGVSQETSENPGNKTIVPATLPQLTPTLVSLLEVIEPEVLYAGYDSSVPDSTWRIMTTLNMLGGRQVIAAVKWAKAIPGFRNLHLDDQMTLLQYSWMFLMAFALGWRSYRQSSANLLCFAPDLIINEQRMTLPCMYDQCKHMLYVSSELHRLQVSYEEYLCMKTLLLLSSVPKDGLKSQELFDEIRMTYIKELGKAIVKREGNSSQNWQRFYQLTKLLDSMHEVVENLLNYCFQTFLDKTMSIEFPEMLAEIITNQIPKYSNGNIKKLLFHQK
Assay: GR-GFP Redistribution (AID 450;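 active means compounds whose dose series gives a full or clear partial fitted curve of increased nuclear translocation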; further: potency means the concentration at half of the fitted maximal effect)
Settings: U2OS GR-GFP nuclear translocation, laser cytometry, 2 h; series mostly up to 20.6 µM

| Compound | Potency [µM] |
| --- | --- |
| CCCOc1ccc(N2C(=O)C3ON(c4ccccc4)C(c4ccc(O)c(OC)c4)C3C2=O)cc1 (stereo not drawn) | > 20.6 |
| CCC(=NC(CC)CO)C1=C(O)CC(C)(C)CC1=O (stereo not drawn) | > 20.6 |
| [N-]=[N+]=CC(=O)c1ccnc(C(=O)C=[N+]=[N-])c1 | > 20.6 |
| Cc1ccc(-n2ncc3c(NCc4cccnc4)ncnc32)c(C)c1 | > 20.6 |
| Nc1ccc2oc(-c3ccccc3Cl)nc2c1 | > 20.6 |
| CNC(=O)c1cc2c(ccc3ccccc32)oc1=N | > 20.6 |
| CCOc1ccc(CC2CC(=O)NC2=O)cc1 (stereo not drawn) | > 20.6 |
| CCOc1ccc(S(=O)(=O)N(C)CCO)cc1-c1nc2c(C(C)(C)C)nn(C)c2c(=O)[nH]1 | > 20.6 |
| C=C(C)CC1N(c2cccc(OC)c2)C(=O)[C@@H]2C(C(=O)O)[C@H]3C=C[C@@]12O3 (stereo partly drawn) | > 20.6 |
| CCOC(=O)NC(Nc1sc2c(c1C(N)=O)CCCC2)(C(=O)OCC)C(F)(F)F (stereo not drawn) | > 20.6 |
| Nc1ccc2cn[nH]c2c1 | > 20.6 |
| CCCc1cc(-n2ccnc2C)n2c(nc3ccccc32)c1C#N | > 20.6 |
| CC(=O)C1=C(O)C(=O)N(Cc2cccnc2)C1c1ccccc1Cl (stereo not drawn) | > 20.6 |
| CC(C)Cc1nc(N2CCN(C(=O)C(C)C)CC2)c(C#N)c2c1CCC2 | > 20.6 |
| CCOC(=O)CSc1nc(N)c2c3c(sc2n1)CCCC3 | > 20.6 |
| CCC1(C)Cc2ccccc2-c2nc(NCCO)n(-c3ccccc3)c(=O)c21 (stereo not drawn) | > 20.6 |
| Cc1ccc(-n2ncc3c(NCc4ccc5c(c4)OCO5)ncnc32)c(C)c1 | > 20.6 |
| CC1(C)CC(=O)C(C=NCC(O)c2ccccc2)=C(O)C1 (stereo not drawn) | > 20.6 |
| N#Cc1c(N2CCCCC2)nc(N2CCCCC2)c2c1CCN(Cc1ccccc1)C2 | > 20.6 |
| Cn1c(Cl)nc2c1c(=O)n(Cc1cccc(Br)c1)c(=O)n2C | > 20.6 |

| Compound | Potency [µM] |
| --- | --- |
| Cc1nc2sc3c(NCc4ccco4)ncnc3c2c2c1COC(C)(C)C2 | > 20.6 |
| CCCn1c(SCC(N)=O)nc2c(c1=O)C1(CCCC1)Cc1ccccc1-2 | > 20.6 |
| COc1cccc(-c2nnc3sc(-c4ccc(C)cc4)nn23)c1 | > 20.6 |
| Brc1cccc(-c2cnc3n2CCCCC3)c1 | > 20.6 |
| N#Cc1nc(-c2cccs2)oc1NCc1ccccc1 | > 20.6 |
| O=C(c1ccc2c3c(cccc13)C(=O)N(O)C2=O)N1CCCCC1 | > 20.6 |
| Cc1cc(=O)[nH]c(SCC(=O)c2ccccc2)c1C#N | > 20.6 |
| CCOC(=O)N1CCN(c2ncnc3c2cnn3-c2ccc(OC)cc2)CC1 | > 20.6 |
| COc1cc(C2C(C#N)=C(N)Oc3cc(C)n(CCc4ccccc4)c(=O)c32)cc2c1OCO2 (stereo not drawn) | > 20.6 |
| O=C1NC(c2cccs2)Nc2ccccc21 (stereo not drawn) | > 20.6 |
| CCOc1ccc(CCNC(=O)C(O)c2ccccc2)cc1 (stereo not drawn) | > 20.6 |
| CC1(C(=O)O)CCC(C(=O)NC2CCCCCC2)C1(C)C (stereo not drawn) | > 20.6 |
| COC(=O)c1ccc(CN(C(C)=O)c2ccccc2)o1 | > 20.6 |
| Cc1ccc(Cn2ncc3c(N4CCN(c5ccc(C)cc5)CC4)ncnc32)cc1 | > 20.6 |
| O=C(O)CSCC(=O)Nc1ccc(S(=O)(=O)N2CCCCC2)cc1 | > 20.6 |
| COC(=O)c1ccccc1NC(=O)CSc1nnc(-c2ccncc2)o1 | > 20.6 |
| COc1cccc(N2CCN(c3ncnc4c3[nH]c3ccccc34)CC2C)c1 (stereo not drawn) | > 20.6 |
| CCOc1cc2nc(-c3ccc(OC)c(OC)c3)nc(N3CCOCC3)c2cc1OC | > 20.6 |
| COc1cccc(OC)c1OCC(C)CNCC1CCCO1 (stereo not drawn) | > 20.6 |
